Activity calls are given as the source filed them.
Legend:
[1] = system: PRMT1 (protein arginine N-methyltransferase 1); test: PRMT1 binders on small-molecule microarrays, primary screen, biochemical, small-molecule microarray, 635 nm fluorescence (AID 1088); settings: small-molecule microarray binding, higher = more signal;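 also: binding of Prmt1 protein to compounds spotted on small-molecule microarray slides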
[2] = yeast growth modulation, basal conditions, primary screen, YJM789 clinical isolate, OD600, 24 h (AID 1089);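 also: growth of clinical yeast isolate S. cerevisiae YJM 789 seeded 1000 cells per well; test concentration not given here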; settings: S. cerevisiae YJM789 growth, higher = more signal, called active from +8 up or from −8 down
[3] = fission yeast growth modulation, primary screen, strain 972, OD600, 24 h, no modulator (AID 1090);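 also: basal condition with compound alone and no growth modifier present; test concentration not given here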; settings: S. pombe 972 growth, higher = more signal, called active from +8 up or from −8 down
[4] = S. cerevisiae growth modulation with rapamycin, primary screen, strain BY4716, OD600, 96 h (AID 1091); settings: higher = more signal, called active from +8 up or from −8 down; also: test concentration not given here
[5] = target: Torsin-1A-interacting protein 2 (Homo sapiens) (UniProt Q8NFQ8); test: LULL1 binders on small-molecule microarray, primary screen, cell lysate, human LULL1 lysate, 635/667 nm fluorescence (AID 1092); settings: hLULL1 lysate binding, 635 nm fluorescence, higher = more signal;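 also: probe is lysate of COS7 cells overexpressing human LULL1; score merges per-feature 667 nm fluorescence with signal-to-noise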
[6] = E. coli growth modulation, two-sided OD650, primary screen, E. coli filamentation project, strain DRC41, 24 h (AID 1093); settings: OD650, 24 h, higher = more signal, called active from +8 up or from −8 down;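 also: MC1000 strain lacking acrAB efflux and sulA so SOS filamentation is blocked; test concentration not given here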
[7] = small-molecule microarray binders of probe aLefty2, primary screen, biochemical, biotinylated probe, 635/667 nm fluorescence (AID 1094); settings: higher = more signal;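 also: score merges spot fluorescence near 667 nm with spot signal-to-noise ratio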
[8] = system: Noggin (protein binding on small-molecule microarray); test: Noggin binders on small-molecule microarray, primary screen, biochemical, 635/667 nm fluorescence (AID 1095); settings: 635 nm fluorescence, higher = more signal;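 also: score merges 667 nm feature fluorescence with signal to noise over triplicate slides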
[9] = target: Neurogenic locus notch homolog protein 3 (Homo sapiens) (UniProt Q9UM47); test: NOTCH3 binders on small-molecule microarray, primary screen, biochemical, 635/667 nm fluorescence (AID 1096); settings: NOTCH3 binding, 635 nm fluorescence, higher = more signal
[10] = small-molecule microarray binders of probe aEGFR, primary screen, biochemical, biotinylated probe, 635/667 nm fluorescence (AID 1097); settings: higher = more signal;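 also: probe is a biotinylated anti-EGFR antibody binding compounds printed on slides; score combines fluorescence near 667 nm and signal to noise of each spot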
[11] = system: Plasmodium falciparum Sir2 (PF13_0152, Sir2A); test: pfSir2 binders on small-molecule microarrays, primary screen, biochemical, small-molecule microarray, 635 nm fluorescence (AID 1098); settings: small-molecule microarray binding, fluorescence 635 nm; higher = more signal;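 also: score merges spot fluorescence intensity with its signal-to-noise ratio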
[12] = small-molecule microarray binders of probe aDKK1, primary screen, biochemical, biotinylated probe, 635/667 nm fluorescence (AID 1099); settings: higher = more signal;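 also: score merges 667nm spot fluorescence with signal to noise across triplicate slides; reference of the scale not given here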
[13] = small-molecule microarray binders of probe aCHRDL2, primary screen, biochemical, biotinylated probe, 635/667 nm fluorescence (AID 1100); settings: higher = more signal
[14] = splicing luciferase reporter signal modulators, primary screen, spliceosome inhibition project, cell-based, HEK293, splice +/- reporter (AID 1101); settings: luminescence, 24 h, higher = more signal, called active from +8 up or from −8 down;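 also: HEK293 cells carrying a splicing-competent luciferase reporter gene; test concentration not given here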
[15] = target: Fibroblast growth factor 10 (Homo sapiens) (UniProt O15520); test: FGF10 binders on small-molecule microarrays, primary screen, biochemical, small-molecule microarray, 635 nm fluorescence (AID 1102); settings: FGF10 binding, fluorescence 635 nm, higher = more signal
[16] = system: glycogen synthase kinase-3 (GSK3A per assay name; protocol says GSK3B); test: GSK3 binders on small-molecule microarrays, primary screen, biochemical, small-molecule microarray, 635 nm fluorescence, GSK3A (AID 1103); settings: small-molecule microarray binding, fluorescence 635 nm; higher = more signal; also: the record names both GSK3A and GSK3B
[17] = target: Epidermal growth factor receptor (Homo sapiens) (UniProt P00533); test: EGFR binders on small-molecule microarrays, primary screen, biochemical, small-molecule microarray, 635 nm fluorescence (AID 1104); settings: EGFR binding, higher = more signal;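 also: score merges 667 nm emission intensity with spot signal to noise over triplicate slides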
[18] = target: Follistatin-related protein 3 (Homo sapiens) (UniProt O95633); test: FSTL3 binders on small-molecule microarrays, primary screen, biochemical, small-molecule microarray, 635 nm fluorescence (AID 1105); settings: FSTL3 binding, higher = more signal;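 also: score merges emission near 667 nm and signal to noise per printed spot across three slides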
[19] = target: Dickkopf-related protein 1 (Homo sapiens) (UniProt O94907); test: DKK1 binders on small-molecule microarrays, primary screen, biochemical, small-molecule microarray, 635 nm fluorescence scan (AID 1106); settings: DKK1 binding, higher = more signal;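 also: score merges emission near 667 nm with signal to noise over three replicate slides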
[20] = system: Inhibin beta A chain (activin A); test: INHBA (activin A) binders on microarrays, primary screen, biochemical, small-molecule microarray, 635 nm fluorescence scan (AID 1107); settings: small-molecule microarray binding, higher = more signal;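 also: mouse activin A protein probed at 4.33 µg/mL on printed slides; score merges bound-protein fluorescence near 667 nm with spot signal-to-noise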

Chain of Follistatin-related protein 3 (Homo sapiens) (O95633 whole entry, looked up): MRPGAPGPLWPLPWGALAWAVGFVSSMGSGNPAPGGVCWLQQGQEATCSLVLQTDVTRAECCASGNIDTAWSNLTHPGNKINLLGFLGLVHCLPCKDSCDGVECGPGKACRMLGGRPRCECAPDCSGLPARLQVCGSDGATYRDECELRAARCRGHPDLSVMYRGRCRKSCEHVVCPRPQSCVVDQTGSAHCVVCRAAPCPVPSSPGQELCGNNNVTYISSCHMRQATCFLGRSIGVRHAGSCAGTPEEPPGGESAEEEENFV
Chain of Epidermal growth factor receptor (Homo sapiens) (P00533 whole entry, looked up): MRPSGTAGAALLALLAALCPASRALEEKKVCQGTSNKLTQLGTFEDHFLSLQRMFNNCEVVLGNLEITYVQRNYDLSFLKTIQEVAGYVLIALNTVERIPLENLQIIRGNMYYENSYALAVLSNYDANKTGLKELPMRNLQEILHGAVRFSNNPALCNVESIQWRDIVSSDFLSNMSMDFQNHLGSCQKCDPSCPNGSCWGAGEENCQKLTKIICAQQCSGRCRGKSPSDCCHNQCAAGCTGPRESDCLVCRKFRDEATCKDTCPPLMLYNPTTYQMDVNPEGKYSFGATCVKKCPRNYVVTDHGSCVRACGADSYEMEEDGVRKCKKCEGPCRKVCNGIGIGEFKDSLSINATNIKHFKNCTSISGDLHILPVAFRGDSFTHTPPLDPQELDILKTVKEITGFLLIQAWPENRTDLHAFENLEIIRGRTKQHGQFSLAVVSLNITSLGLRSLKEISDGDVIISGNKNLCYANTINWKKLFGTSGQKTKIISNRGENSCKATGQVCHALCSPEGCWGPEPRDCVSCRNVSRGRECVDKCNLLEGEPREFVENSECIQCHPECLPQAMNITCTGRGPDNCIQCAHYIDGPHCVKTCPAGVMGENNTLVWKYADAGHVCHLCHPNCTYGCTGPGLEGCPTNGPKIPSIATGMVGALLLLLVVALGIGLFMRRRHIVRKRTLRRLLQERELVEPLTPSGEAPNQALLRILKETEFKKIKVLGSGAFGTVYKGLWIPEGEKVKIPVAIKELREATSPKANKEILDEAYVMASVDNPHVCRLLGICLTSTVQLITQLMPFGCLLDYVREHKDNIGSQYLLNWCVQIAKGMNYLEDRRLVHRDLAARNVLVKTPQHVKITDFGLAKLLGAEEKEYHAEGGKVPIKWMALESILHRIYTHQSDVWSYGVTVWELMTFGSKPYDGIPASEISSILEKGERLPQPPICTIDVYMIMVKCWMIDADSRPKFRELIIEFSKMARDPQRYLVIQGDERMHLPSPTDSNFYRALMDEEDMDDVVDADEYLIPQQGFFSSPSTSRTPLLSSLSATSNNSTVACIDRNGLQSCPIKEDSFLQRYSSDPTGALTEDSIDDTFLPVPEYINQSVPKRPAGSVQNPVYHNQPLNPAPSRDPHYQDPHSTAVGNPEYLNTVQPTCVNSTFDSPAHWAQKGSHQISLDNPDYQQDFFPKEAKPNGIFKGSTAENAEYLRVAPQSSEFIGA
Chain of Torsin-1A-interacting protein 2 (Homo sapiens) (Q8NFQ8 whole entry, looked up): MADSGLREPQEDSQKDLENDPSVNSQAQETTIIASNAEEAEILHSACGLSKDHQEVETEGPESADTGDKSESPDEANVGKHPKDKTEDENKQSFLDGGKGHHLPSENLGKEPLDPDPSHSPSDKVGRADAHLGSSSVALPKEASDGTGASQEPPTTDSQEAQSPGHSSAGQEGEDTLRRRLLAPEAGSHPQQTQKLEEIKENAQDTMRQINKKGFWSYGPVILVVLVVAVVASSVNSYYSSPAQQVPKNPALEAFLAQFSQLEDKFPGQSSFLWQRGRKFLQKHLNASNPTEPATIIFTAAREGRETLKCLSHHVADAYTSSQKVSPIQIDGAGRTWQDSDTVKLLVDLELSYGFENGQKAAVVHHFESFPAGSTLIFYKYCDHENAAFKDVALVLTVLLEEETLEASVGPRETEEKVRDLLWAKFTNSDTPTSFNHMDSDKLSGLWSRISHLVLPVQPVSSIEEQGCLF
Chain of Dickkopf-related protein 1 (Homo sapiens) (O94907 whole entry, looked up): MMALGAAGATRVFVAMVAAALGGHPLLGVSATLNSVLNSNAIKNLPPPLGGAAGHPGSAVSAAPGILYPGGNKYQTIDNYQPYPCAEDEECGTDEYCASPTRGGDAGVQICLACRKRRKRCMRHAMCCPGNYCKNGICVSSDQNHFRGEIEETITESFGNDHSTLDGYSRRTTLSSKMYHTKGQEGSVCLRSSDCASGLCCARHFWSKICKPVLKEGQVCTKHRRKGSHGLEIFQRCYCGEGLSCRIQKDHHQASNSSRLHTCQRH
Chain of Fibroblast growth factor 10 (Homo sapiens) (O15520 whole entry, looked up): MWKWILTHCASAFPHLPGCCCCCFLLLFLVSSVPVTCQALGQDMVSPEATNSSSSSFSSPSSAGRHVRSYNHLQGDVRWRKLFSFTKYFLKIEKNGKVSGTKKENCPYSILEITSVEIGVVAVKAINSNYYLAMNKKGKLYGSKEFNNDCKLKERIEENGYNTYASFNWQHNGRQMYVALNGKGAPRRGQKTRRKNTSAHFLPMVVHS
Chain of Neurogenic locus notch homolog protein 3 (Homo sapiens) (Q9UM47 whole entry, looked up): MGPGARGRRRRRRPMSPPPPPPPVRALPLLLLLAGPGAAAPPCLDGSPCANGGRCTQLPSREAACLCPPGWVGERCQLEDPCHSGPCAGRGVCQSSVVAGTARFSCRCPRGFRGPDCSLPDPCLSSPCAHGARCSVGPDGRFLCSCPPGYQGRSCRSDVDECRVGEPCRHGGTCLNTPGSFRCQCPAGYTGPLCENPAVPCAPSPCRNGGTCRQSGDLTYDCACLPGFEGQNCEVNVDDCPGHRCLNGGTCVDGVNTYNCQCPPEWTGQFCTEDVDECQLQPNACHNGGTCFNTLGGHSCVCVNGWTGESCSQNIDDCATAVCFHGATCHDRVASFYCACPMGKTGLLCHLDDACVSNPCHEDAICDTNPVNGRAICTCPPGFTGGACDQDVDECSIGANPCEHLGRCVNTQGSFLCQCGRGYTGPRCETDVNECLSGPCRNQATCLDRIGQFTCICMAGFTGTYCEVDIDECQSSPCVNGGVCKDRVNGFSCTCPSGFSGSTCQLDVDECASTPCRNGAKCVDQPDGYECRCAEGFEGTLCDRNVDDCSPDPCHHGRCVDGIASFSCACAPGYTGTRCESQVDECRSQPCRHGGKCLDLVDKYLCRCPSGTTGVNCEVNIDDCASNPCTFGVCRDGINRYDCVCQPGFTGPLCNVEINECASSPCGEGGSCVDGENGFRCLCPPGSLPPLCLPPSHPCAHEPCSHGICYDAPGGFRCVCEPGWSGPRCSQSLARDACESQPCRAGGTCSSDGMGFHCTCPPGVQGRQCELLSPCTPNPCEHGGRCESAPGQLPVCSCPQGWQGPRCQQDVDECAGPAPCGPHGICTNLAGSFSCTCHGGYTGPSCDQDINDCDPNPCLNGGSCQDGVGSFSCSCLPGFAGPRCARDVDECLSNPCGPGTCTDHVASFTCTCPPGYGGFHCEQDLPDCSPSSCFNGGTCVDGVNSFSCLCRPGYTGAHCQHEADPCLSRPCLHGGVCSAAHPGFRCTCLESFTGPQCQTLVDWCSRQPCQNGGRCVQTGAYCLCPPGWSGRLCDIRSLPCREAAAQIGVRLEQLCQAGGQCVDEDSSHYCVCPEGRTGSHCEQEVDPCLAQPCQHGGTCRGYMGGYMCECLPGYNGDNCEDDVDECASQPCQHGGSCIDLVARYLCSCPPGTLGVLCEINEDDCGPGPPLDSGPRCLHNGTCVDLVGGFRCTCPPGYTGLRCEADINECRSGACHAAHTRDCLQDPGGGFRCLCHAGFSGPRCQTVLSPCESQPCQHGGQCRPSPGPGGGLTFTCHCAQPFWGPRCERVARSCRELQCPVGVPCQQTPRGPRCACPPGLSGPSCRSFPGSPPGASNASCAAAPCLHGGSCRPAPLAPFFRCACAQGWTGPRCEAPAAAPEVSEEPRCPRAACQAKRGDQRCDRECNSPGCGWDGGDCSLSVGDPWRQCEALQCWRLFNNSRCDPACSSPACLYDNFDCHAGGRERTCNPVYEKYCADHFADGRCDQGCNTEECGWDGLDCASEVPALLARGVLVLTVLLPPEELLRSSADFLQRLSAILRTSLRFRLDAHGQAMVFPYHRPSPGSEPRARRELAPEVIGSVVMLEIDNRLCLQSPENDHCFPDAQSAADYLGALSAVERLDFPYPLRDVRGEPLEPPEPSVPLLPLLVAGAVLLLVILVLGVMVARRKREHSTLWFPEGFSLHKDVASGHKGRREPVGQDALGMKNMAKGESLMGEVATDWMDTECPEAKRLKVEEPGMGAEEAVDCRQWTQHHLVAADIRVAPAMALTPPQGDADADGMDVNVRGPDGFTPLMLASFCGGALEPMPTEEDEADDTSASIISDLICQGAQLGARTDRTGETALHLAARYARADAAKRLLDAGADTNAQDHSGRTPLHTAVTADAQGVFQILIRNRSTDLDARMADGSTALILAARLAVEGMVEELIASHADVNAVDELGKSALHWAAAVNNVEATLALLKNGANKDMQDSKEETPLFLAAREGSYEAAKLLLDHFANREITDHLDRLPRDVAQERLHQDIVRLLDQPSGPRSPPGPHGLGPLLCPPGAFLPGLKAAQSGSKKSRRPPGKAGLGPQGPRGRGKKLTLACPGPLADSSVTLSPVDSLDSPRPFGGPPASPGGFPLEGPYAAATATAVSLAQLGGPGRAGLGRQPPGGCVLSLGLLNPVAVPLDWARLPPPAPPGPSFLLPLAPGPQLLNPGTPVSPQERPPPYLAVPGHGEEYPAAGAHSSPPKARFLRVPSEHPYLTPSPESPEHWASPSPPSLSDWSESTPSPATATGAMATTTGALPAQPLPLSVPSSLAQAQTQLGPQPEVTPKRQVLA

SMILES | composite z-score [1] | z-score [2] | z-score [3] | z-score [4] | composite z-score [5] | z-score [6] | composite z-score [7] | composite z-score [8] | composite z-score [9] | composite z-score [10] | composite z-score [11] | composite z-score [12] | composite z-score [13] | z-score [14] | composite z-score [15] | composite z-score [16] | composite z-score [17] | composite z-score [18] | composite z-score [19] | composite z-score [20]
C=CCC(OC(C)=O)[C@@H]1[C@@H](N(Cc2ccc(-c3ccccc3)cc2)C(=O)c2ccc(C)cc2)c2cc(OCCCO)ccc2N1C(=O)c1ccc(-c2ccccc2)cc1 (stereo not given in full) | -0.173 | -3.23 (inactive) | -1.88 (inactive) | -1.75 (inactive) | 0.554 | 0.65 (inactive) | 0.0026 | -0.404 | -0.532 | 0.039 | -0.151 | 0.434 | 0.536 | -2.28 (inactive) | 0.104 | -0.176 | -0.0222 | -0.023 | -0.0546 | 1.42
COc1cccc([C@H]2N[C@H](C(=O)O)CC[C@@H]2C)c1 | -0.158 | -0.535 (inactive) | -0.823 (inactive) | 0.48 (inactive) | 0.0605 | 0.395 (inactive) | -0.23 | 0.002 | 0.202 | -0.139 | -0.406 | -0.251 | -0.136 | -1.94 (inactive) | -0.401 | 0.0602 | 0.194 | 0.0151 | 0.0655 | 0.282
CCCC=C(CCC)[C@@H](NS(=O)(=O)c1ccc(C(F)(F)F)cc1)c1ccc(-c2ccccc2)cc1 | 1.09 | 0.251 (inactive) | -3.21 (inactive) | -0.1 (inactive) | 3 | -0.39 (inactive) | 0.0491 | 0.77 | 0.762 | -0.013 | 0.163 | 0.888 | 0.83 | -1.69 (inactive) | 1.13 | 0.72 | 0.201 | 0.38 | -0.112 | 0.835
C=C(COC)/C(=C/C[C@@H](OC(C)=O)c1cccc(OCCO)c1)c1cc(C(=O)OC)ccc1OC | 0.602 | 0.036 (inactive) | -1.11 (inactive) | -1.03 (inactive) | 0.228 | 1.09 (inactive) | 0.0116 | 1.56 | 0.493 | -0.15 | 0.695 | 0.258 | 0.258 | -0.964 (inactive) | 0.0556 | 0.0957 | 0.214 | 0.121 | -0.0663 | 0.971
CC/C=C/C(=O)N(C[C@@H]1CCCO1)[C@@H]1CC(C(=O)NCCO)=C[C@H](Oc2c(I)cc(CO)cc2OC)[C@H]1O | 0.505 | -0.811 (inactive) | -1.79 (inactive) | -1.91 (inactive) | 1.69 | -0.159 (inactive) | 0.0612 | -0.294 | -0.155 | -0.191 | -0.251 | -0.154 | -0.162 | -1.44 (inactive) | 0.541 | -0.208 | 0.0798 | -0.434 | 0.554 | 0.0756
C=CCC(OC(C)=O)[C@@H]1[C@@H](N(Cc2cccc3ccccc23)C(=O)Cc2ccc(F)cc2)c2cc(OCCCO)ccc2N1C(=O)Cc1ccc2ccccc2c1 (stereo not given in full) | 0.204 | -0.167 (inactive) | 1.1 (inactive) | -0.276 (inactive) | 0.594 | 0.348 (inactive) | -0.0197 | -0.594 | -0.0809 | -0.121 | -0.182 | -0.0551 | 0.315 | -0.395 (inactive) | 0.2 | -0.236 | -0.285 | -0.0987 | -0.619 | 1.07
Cc1ccc(S[C@]2(C(=O)O)CC(=O)N(Cc3cc(C(F)(F)F)cc(C(F)(F)F)c3)[C@@H]2c2ccc(CO)cc2I)cc1 | 1.33 | -0.455 (inactive) | -2.26 (inactive) | 2.31 (inactive) | 1.59 | 0.663 (inactive) | 0.107 | -1.49 | -0.913 | -0.264 | 1.3 | 0.483 | 1.16 | -1.48 (inactive) | -0.458 | -1.13 | -1.65 | -1.07 | -1.38 | 0.645
O=C(N1CCCCC1)[C@@]1(CCS(=O)(=O)c2ccccc2)N=C(c2ccc(OCCCO)cc2)O[C@H]1c1ccccc1 | 1.24 | -0.418 (inactive) | -0.938 (inactive) | 30.4 (active) | 3.63 | 0.943 (inactive) | 0.0971 | 0.688 | 1.12 | -0.0828 | 0.332 | 0.653 | 0.896 | -0.372 (inactive) | 1.27 | 0.811 | -0.162 | 0.598 | -0.42 | 0.356
COc1ccc([Si](C)(C)[C@@H]2[C@@H](CC(=O)N(CCO)Cc3ccccc3)O[C@]3(C(=O)N(Cc4cccc(N5CCC5=O)c4)c4ccccc43)[C@H]2C)cc1 | 1.56 | -1.16 (inactive) | 0.463 (inactive) | 1.61 (inactive) | 1.57 | 1.48 (inactive) | -0.17 | 1.33 | 0.941 | -0.135 | 1.41 | -0.163 | -0.229 | -0.732 (inactive) | 1.07 | 0.583 | 0.475 | 0.875 | 0.313 | 0.552
C[C@H]1COC(=O)[C@H](Cc2ccccc2)NC(=O)[C@@H](C)COC(=O)[C@H](Cc2ccccc2)NC1=O | 1.57 | -0.743 (inactive) | -1.27 (inactive) | -0.278 (inactive) | 1.92 | -0.208 (inactive) | -0.243 | 0.996 | 1.13 | -0.0781 | 0.692 | -0.165 | -0.563 | -1.67 (inactive) | 0.632 | 0.847 | 0.485 | 0.897 | 1.11 | -0.687

From PubChem BioAssay
